Laboratory results taken from PubChem BioAssay AID540276 (National Center for Advancing Translational Sciences (NCATS), 2011).
Values joined by “and” are separate entries in the source; they are usually repeats but may differ in a detail not shown here. Equal values may be shown once. The campaign covered roughly 300,000 compounds. About 5,400 (1.8%) were called active. A call without a number means that no potency is given here. Inconclusive results (about 28%) are left out. Calls come from the whole dose curve; tested in HEK293 cells. Only a selection was taken, and actives are over-represented in it overall. More than one record can exist for a structure, and the calls need not agree.

test: qHTS for inhibitors of binding or entry into cells for Marburg Virus; conditions: Marburg virus pseudotyped entry inhibition, cell reporter; series mostly up to 37.8 µM
Potency is the fitted concentration of half-maximal effect.

Compound	Potency
CC(C)Nc1nnc(SC(C)C(=O)N(C)C2CCCCC2)s1 (stereo unspecified)	inactive
O=C(Nc1nnc(-c2ccccc2)o1)c1cccc(S(=O)(=O)N2CCOCC2)c1	12.6 µM (active)
Cc1ccc(/C=N/NC(=O)COc2ccccc2-c2ccccc2)cc1	1.3 µM (active)
O=C(C/C(=N\O)c1ccccc1O)C(F)F	inactive
O=C(CN1CCCCCC1)N1c2ccccc2Sc2ccc(C(F)(F)F)cc21	18.3 µM (active)
CCC(C)(NC(=O)c1ccccn1)C(=O)NC1CCCCC1 (stereo unspecified)	inactive
Cc1ccccc1-n1cc(CNC(=O)C2CCC(=O)N(C3CC3)C2)cn1 (stereo unspecified)	inactive
Cc1ccc(C(=O)Nc2ccc(NC(=O)c3cccs3)cc2)c(C)c1	inactive
FC(F)(F)Oc1ccc(NC(=S)NCc2ccccc2)cc1	11.2 µM (active)
COc1ccccc1N1CCC(N2CCN(CC(C)(C)C)C(CCO)C2)CC1 (stereo unspecified)	inactive
O=C(NNc1c2ccccc2nc2ccccc12)c1cc2ccccc2cc1O	3.16 µM (active)
COC(=O)C(C)Sc1nc2c(c(=O)n(C)c(=O)n2C)n1Cc1cccc(C)c1 (stereo unspecified)	inactive
O=C1NCC(Nc2ccccc2)C(=O)N1 (stereo unspecified)	inactive
O=C(N/N=C/c1ccc(O)c2ccccc12)c1cccnc1	inactive
CCOc1ccc(NC(=O)CN(C)C(=O)COc2cccc(CC)c2)cc1OCC	inactive
COCCn1nnnc1C(c1cc2ccc(OC)cc2[nH]c1=O)N1CCc2ccccc2C1 (stereo unspecified)	inactive
Cc1cccc(N=C2NN=C(c3c[nH]c4ccccc34)CS2)c1	inactive
O=C(CN1C(=O)/C(=C\c2ccc(C(F)(F)F)cc2)Sc2ccccc21)NCc1ccco1	inactive
Cc1nc2cc3c(cc2s1)OCO3	inactive
COc1ccc(OCC(O)CNCCNc2nccc(C(F)(F)F)n2)cc1 (stereo unspecified)	inactive
COc1cccc(-n2c(N)cc(=O)nc2SCC(=O)Nc2cc(C)on2)c1	inactive
CCOC(=O)Cc1[nH]nc2c1[C@H](c1cc(OC)ccc1OC)C(C#N)=C(N)O2	inactive

Compound	Potency
O=C(Cn1ccc2cc(S(=O)(=O)N3CCCC3)ccc21)NCc1ccccc1	inactive
Cc1ccc2nc3n(c(=O)c2c1)CCC3	inactive
Cc1ccc(CSCC(=O)N(C)CC(=O)Nc2cccc(F)c2)cc1	inactive
COc1ccc(CNC(=O)c2cc3c(s2)-c2ccccc2OC3)cc1	10 µM (active)
OC(COc1ccccc1)CN1CCN(c2cccc(Cl)c2)CC1 (stereo unspecified)	inactive
Oc1cccc(CCc2ccccn2)c1	inactive
CCC(=O)N(Cc1ccccc1)c1ccccn1	inactive
CC(C)(C)NCC(O)COc1cccc2[nH]c(=O)[nH]c12 (stereo unspecified)	inactive
CCOC(=O)C1(Cc2ccccc2C)CCCN(C(=O)CCc2c(C)noc2C)C1 (stereo unspecified)	inactive
CC1CCCCC1NC(=O)/C(C#N)=C/C=C/c1ccccc1[N+](=O)[O-] (stereo unspecified)	2.82 µM (active)
Cc1ccc(S(=O)(=O)Nc2ccc(F)c(S(=O)(=O)N3CCOCC3)c2)cc1	inactive
COc1cccc(NC(=O)CN(C)C(=O)Cc2ccc(Cl)cc2Cl)c1	inactive
CCOc1ccc(CN2CCN(Cc3ccc4cc(F)ccc4n3)CC2CCO)cc1 (stereo unspecified)	10 µM (active)
Cc1ccc(Oc2cnn(-c3ccccc3)c(=O)c2Br)cc1	inactive
Cc1noc(/C=C/c2ccco2)c1S(=O)(=O)N1CCC(C(=O)Nc2ccc(Cl)cn2)CC1	6.51 µM (active)
CCN1CCN(c2nc(Nc3cccc(F)c3)nc(N)c2[N+](=O)[O-])CC1	12.6 µM (active)
CC(=O)OC1C2(CC3N4C(=O)C5(CO)SSC4(CC31O)C(=O)N5C)OC(C)C(C)(C)C2=O (stereo unspecified)	1.41 µM (active)
COc1ccccc1NS(=O)(=O)c1ccc(C(=O)N2CCN(c3ccccc3O)CC2)cc1	inactive
Cc1cc(NC(=O)CSc2nnnn2-c2ccc(F)cc2)no1	inactive
CC1CCN(C(=O)C2CCN(S(=O)(=O)N3CCC4(CC3)OCCO4)CC2)CC1	inactive
O=C1CCCCC1Sc1ccc(Cl)cc1[N+](=O)[O-] (stereo unspecified)	inactive
O=C(c1ccco1)N1CCN(C(=S)Nc2cc(F)cc(F)c2)CC1	inactive

Compound	Potency
Oc1cc2c(cc1O)CN(C(=S)NCCc1ccc(Cl)cc1)CCC2	inactive and 355 nM (active)
CN(Cc1ccccc1)C(=O)COC(=O)/C=C/c1ccc2c(c1)OCO2	inactive
COc1cc(/C=N\Nc2nc(-c3cccs3)c(NC(C)=O)s2)ccc1O	inactive
O=C1CCCN1C(=O)COc1ccc([N+](=O)[O-])cc1	inactive
O=[N+]([O-])c1cc2ccccc2nc1-c1ccccc1	inactive
CCOc1ccccc1Nc1nnc(SCC(=O)NCC2CCCO2)s1 (stereo unspecified)	inactive
COc1ccccc1N(CC(=O)Nc1c(C)n(C)n(-c2ccccc2)c1=O)S(=O)(=O)c1ccccc1	inactive
Clc1ccc2c(c1)C1=C(C(c3ccncc3)O2)C(c2ccc(Br)cc2)n2ncnc2N1 (stereo unspecified)	11.6 µM (active)
CC1=C(C(=O)NC2CC(C)(C)Cc3c2cnn3-c2ccc(C)cc2)OCCO1 (stereo unspecified)	inactive
CC(=O)c1ccc(NC(=O)c2ccc3c(Cl)c4c(nc3c2)CCCC4)cc1	inactive
Cc1cc(O)cc(O)c1C(=O)Cc1cnn(-c2ccccc2)c1	inactive
COc1cccc(CNS(=O)(=O)c2ccc3c(c2)CC(C)N3C(C)=O)c1 (stereo unspecified)	inactive
COc1cc(/C=C2/C(=O)NN(c3ccc(F)cc3)C2=O)cc([N+](=O)[O-])c1O	3.55 µM (active)
CC(Nc1ccc([N+](=O)[O-])cc1[N+](=O)[O-])c1ccccc1 (stereo unspecified)	inactive
CCOc1ccc(-n2c(SCC(=O)Nc3cc(C(=O)O)ccc3Cl)nc3ccccc3c2=O)cc1	inactive
Cn1c(CNC(=O)c2ccco2)nnc1SCC(=O)N1CCN(c2ccccc2)CC1	inactive
COC(=O)C1(O)CC(C(C)C)=NN1C(=O)c1ccc(Cl)cc1 (stereo unspecified)	inactive
CC(=O)NC1(c2ccc(F)cc2)CCN(C(=O)c2c(F)cccc2F)CC1	inactive
CSCCC(NS(=O)(=O)/C=C/c1ccccc1)C(=O)N1CCC(C)CC1 (stereo unspecified)	inactive
Cc1ccc(CCC(=O)Nc2ncc(Cc3cc(Cl)ccc3Cl)s2)o1	0.651 µM (active)
C=CCn1c(C)cc(C2=NNC(=NCC)SC2)c1C	1.16 µM (active)
COc1ccc(/C=C/C(=O)Nc2ccc(C34CC5CC(CC(O)(C5)C3)C4)cc2)cc1OC	6.51 µM (active)

Compound	Potency
COc1ccc(Br)cc1CN(C)C(=O)C1CC(=O)N(C2CCCC2)C1 (stereo unspecified)	inactive
O=C(NN=CC=Cc1ccccc1)C(O)C(O)C(=O)NN=CC=Cc1ccccc1 (stereo unspecified)	inactive
C#CCOc1ccc(/C=C2/C(=O)NN(c3ccccc3)C2=O)cc1OC	inactive
CCN1/C(=C/c2ccc3ccc(C)cc3[n+]2CC)Sc2ccccc21	5.01 µM (active)
c1ccc2c(c1)CSc1sccc1C2=C1CCNCC1	6.51 µM (active)
Cn1c(=O)c2c(nc(NCCNC(=O)c3ccco3)n2Cc2ccccc2F)n(C)c1=O	inactive
CC(=O)c1cc2c(cc1NC(=O)CN1CCCCCC1)OCO2	inactive
CC(=O)OC(C(=O)NC1CCCCC1)c1ccccc1 (stereo unspecified)	inactive
Cc1ccc(NC(=O)CSCC(=O)Nc2sccc2C#N)cc1	inactive
CCn1c(SCC(=O)NC2CCCC2)nnc1-c1ccoc1C	inactive
CCn1c(=O)c2cc(C(=O)NCCc3ccc(Cl)cc3)sc2c2ccccc21	inactive
O=C1N=CC(F)C(=O)N1 (stereo unspecified)	inactive
O=C(NCCN1CCOCC1)c1cc(-c2cccs2)nc2ccccc12	inactive
COC(=O)C1=C(C)NC(=S)NC1c1ccc(OCC(=O)N2CC(C)OC(C)C2)c(OC)c1 (stereo unspecified)	inactive
CCN(CC)S(=O)(=O)c1cc(C(=O)Nc2cc(S(=O)(=O)N3CCOCC3)ccc2N2CCCC2)ccc1F	inactive
Cc1ccc(OCC(=O)N/N=C/c2ccncc2)cc1	inactive
Cc1ncc(CC(=O)n2cc(C(=O)c3cc(Cl)ccc3O)cn2)s1	inactive
Cc1ccc(CS(=O)Cc2ccc(C(=O)N3CCOCC3)o2)cc1 (stereo unspecified)	inactive
Cc1cc(N/C=C\C(=O)c2cccc3ccccc23)no1	inactive
COc1ccc(Nc2cc(C)nc(-n3nc(C)cc3C)n2)cc1	1.3 µM (active)
Cc1ccc(CN(C(=O)c2sc3ccccc3c2Cl)C2CCS(=O)(=O)C2)cc1 (stereo unspecified)	inactive
Cc1ccc(OCc2nnc(SC3CCc4ccccc4C3=O)n2C)cc1 (stereo unspecified)	inactive

Compound	Potency
CCN(CCCNC(=O)CSc1cc(=O)n(C)c2cc(Cl)ccc12)c1cccc(C)c1	inactive
Clc1ccc(Nc2ncnc3c2nnn3Cc2ccccc2)cc1	inactive
Cc1cc([N+](=O)[O-])c(=O)[nH]c1C	inactive
O=C(Nc1ccc(Cl)c(Cl)c1)c1ccccc1NC(=O)C1CC=CCC1C(=O)O (stereo unspecified)	inactive
CC1(C(=O)NNC(=S)NCC2CCCO2)CC1(Cl)Cl (stereo unspecified)	inactive
COc1ccc(OC)c(C(c2nnnn2C(C)(C)C)N2CCc3ccccc3C2)c1 (stereo unspecified)	12.6 µM (active)
Cc1ccc(S(=O)(=O)c2cc3c(=O)n4cccc(C)c4nc3n(CCc3ccccc3)c2=N)cc1C	inactive
O=C(CN1CCc2ccccc2C1)Nc1cccc(S(=O)(=O)N2CCOCC2)c1	inactive
Cc1ccc(C)c(NC(=O)c2cc(-c3cc(C)cc(C)c3O)n[nH]2)c1	inactive
CN(CC(=O)NCCc1ccc(S(N)(=O)=O)cc1)CC(=O)Nc1ccc(F)c(F)c1F	inactive
O=C(OCC(=O)N1CCN(C(=O)c2ccco2)CC1)c1ccc(Cl)c(Cl)c1	inactive
O=C(O)c1ccc(/C=N/Nc2nc(N3CCCCC3)nc(N3CCCCC3)n2)cc1	inactive
CCc1ccc(NC(=O)CN2C(=O)C(c3ccccc3)=NC23CCCCCC3)cc1	inactive
O=S(=O)(Nc1ccc2nc(N3CCOCC3)sc2c1)c1ccccc1	inactive
Cc1cccc(-n2c(SCC(N)=O)nc3c(oc4ccccc43)c2=O)c1	inactive
NC(=O)c1ccc(N2CCCC2)nc1	inactive
COc1ccc(-n2cc(CNC3CCOCC3)c(-c3cccc(F)c3)n2)cc1	11.2 µM (active)
COc1cccc(NC(=O)C/C(C)=N/NC(=O)C2CCCCC2)c1	inactive
